Twelve compounds from PubChem BioAssay can be followed below.

The nature of assay [1]: resazurin metabolic signal in HepG2 cells – cell-based, resazurin fluorescence, 24 h, PK04 Diversity Set, profiling panel (AID 1172). Note: test concentration not given here. The settings on record: HepG2 viability, higher = more signal.
The nature of assay [2]: budding yeast growth changes without added modifier – OD600, strain BY4716, 24 h, basal condition, primary screen (AID 1173). The settings on record: S. cerevisiae BY4716 growth, OD600, 24 h; higher = more signal, called active from +8 up or from −8 down.
The nature of assay [3]: viability profiling in MM1S myeloma cells – cell-based, resazurin fluorescence, basal, 24 h, PK04 Diversity Set, profiling panel (AID 1174).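 Note: MM1S multiple myeloma cell line; test concentration not given here.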 The settings on record: higher = more signal, called active from +8 up or from −8 down.
In assay [4] the target is Dihydroorotate dehydrogenase (quinone), mitochondrial (Plasmodium falciparum (isolate 3D7)) (UniProt Q08210). Briefly: inhibition of P. falciparum DHODH – biochemical, C-terminal His tag, absorbance 600 nm, primary screen (AID 1175).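 Note: recombinant parasite enzyme with a five histidine tag at its C terminus; test concentration not given here.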 The settings on record: PfDHODH enzyme, DCIP absorbance 600 nm; higher = more signal, called active from +8 up or from −8 down.
Dihydroorotate dehydrogenase (quinone), mitochondrial (Plasmodium falciparum (isolate 3D7)), sequence (Q08210 whole entry, looked up): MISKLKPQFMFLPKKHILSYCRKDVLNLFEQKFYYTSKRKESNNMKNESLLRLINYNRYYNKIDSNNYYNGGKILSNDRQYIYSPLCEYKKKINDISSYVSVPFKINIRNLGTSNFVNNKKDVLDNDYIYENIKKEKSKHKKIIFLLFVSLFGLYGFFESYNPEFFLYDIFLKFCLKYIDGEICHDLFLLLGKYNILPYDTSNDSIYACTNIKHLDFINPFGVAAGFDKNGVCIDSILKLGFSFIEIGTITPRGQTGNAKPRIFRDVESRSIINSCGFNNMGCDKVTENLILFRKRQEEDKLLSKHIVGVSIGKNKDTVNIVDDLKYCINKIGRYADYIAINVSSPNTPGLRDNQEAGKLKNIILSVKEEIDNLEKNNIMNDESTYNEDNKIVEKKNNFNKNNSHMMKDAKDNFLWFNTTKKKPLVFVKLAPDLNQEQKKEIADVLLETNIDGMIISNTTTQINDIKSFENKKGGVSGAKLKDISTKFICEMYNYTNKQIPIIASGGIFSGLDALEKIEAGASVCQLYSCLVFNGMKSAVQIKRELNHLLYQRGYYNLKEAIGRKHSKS
A short description of assay [5]: inhibition of PAO1 biofilm formation – strain PAO1, LB-PBS medium, absorbance 600 nm, primary screen (AID 1176). Note: test concentration not given here. The settings on record: P. aeruginosa PAO1 growth/biofilm, A600, 12 h; higher = more signal.
Assay [6] in a line: growth modulation of vineyard yeast isolate – strain RM11-1a, OD600, basal, 24 h, primary screen (AID 1177).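 Note: cultures grown under basal conditions with no added stressor; test concentration not given here.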 The settings on record: S. cerevisiae RM11-1a growth, OD600, 24 h; higher = more signal, called active from +8 up or from −8 down.
Assay [7] is described as follows: growth of efflux-deficient E. coli DRC39 – strain DRC39, OD650, 24 h, E. coli filamentation inducers, primary screen (AID 1178).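 Note: growth measured as culture turbidity by optical density at 650 nm; test concentration not given here.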 The settings on record: E. coli DRC39 acrAB, higher = more signal, called active from +8 up or from −8 down.
Assay [8] can be described thus: growth of efflux-deficient E. coli DRC39 – strain DRC39, OD650, 48 h, E. coli filamentation inducers, primary screen (AID 1179).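 Note: screen aims at cell division blockers that make cells filament.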 The settings on record: E. coli DRC39 delta-acrAB growth, higher = more signal, called active from +8 up or from −8 down.
Assay [9] is described as follows: viability profiling in RPMI8226 myeloma cells – cell-based, resazurin fluorescence, basal, 24 h, PK04 Diversity Set, profiling panel (AID 1180).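 Note: RPMI8826 multiple myeloma cell line at 5000 cells per well; test concentration not given here.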 The settings on record: higher = more signal.
Assay [10] addresses E3 ubiquitin-protein ligase XIAP (Homo sapiens) (UniProt P98170). Briefly: small molecules binding XIAP protein – biophysical, small-molecule microarray, fluorescence 635 nm, primary screen (AID 1181).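 Note: score merges 667 nm emission and signal to noise over triplicate slides.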 The settings on record: higher = more signal.

SMILES strings stand for the structures. Active and inactive are the calls of the source. Unless noted, the rule behind the calls is not given here.

E3 ubiquitin-protein ligase XIAP (Homo sapiens), sequence (P98170 whole entry, looked up): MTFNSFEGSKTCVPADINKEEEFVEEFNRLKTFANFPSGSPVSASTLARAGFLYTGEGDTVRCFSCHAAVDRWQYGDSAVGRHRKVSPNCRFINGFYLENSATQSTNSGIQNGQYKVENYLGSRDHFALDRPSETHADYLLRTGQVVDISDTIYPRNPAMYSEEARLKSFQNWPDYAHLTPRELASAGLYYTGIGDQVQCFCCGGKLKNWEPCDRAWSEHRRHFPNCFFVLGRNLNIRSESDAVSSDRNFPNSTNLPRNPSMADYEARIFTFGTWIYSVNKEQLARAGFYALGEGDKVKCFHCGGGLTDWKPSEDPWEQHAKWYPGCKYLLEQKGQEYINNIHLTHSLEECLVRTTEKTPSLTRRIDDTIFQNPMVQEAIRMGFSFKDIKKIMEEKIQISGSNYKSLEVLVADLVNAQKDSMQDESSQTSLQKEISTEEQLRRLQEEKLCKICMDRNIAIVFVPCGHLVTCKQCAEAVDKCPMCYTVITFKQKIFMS

For the compound `C=CCNC(=O)[C@H]1[C@@H]2C(=O)O[C@@H](c3ccccc3)[C@@H](c3ccccc3)N2[C@@H](c2ccc(O)cc2)[C@]12C(=O)N(C(=O)OCCOC)c1ccc(C#CCNC(N)=O)cc12`, the z-score in assay [1] is -0.173; in [2] it was 0.516 (inactive); in assay [3], 0.244 (inactive); in assay [5] it was 0.911 (inactive); in [6], 1.14 (inactive); in [7], 0.204 (inactive). Also, the z-score was -0.135 (inactive) in assay [8] and -0.17 in [9]. The composite z-score in assay [4] was 0.132 (inactive); in assay [10], -0.219.

For `C=CCN1C(=O)[C@]2(O[C@H](CCO)[C@@H]([Si](C)(C)c3ccc(OC)cc3)[C@@H]2C)c2cc(N3C(=O)c4cccc5cccc3c45)ccc21`, the z-score in assay [1] was -5.43; in assay [2] it was 1.7 (inactive); in assay [3], -8.43 (active); in [5] it was 0.662 (inactive); in assay [6], 6.52 (inactive); in [7], 2.21 (inactive). For the same compound, the z-score is 1.44 (inactive) in [8] and -6.23 in [9]. Further, the composite z-score is 1.72 (inactive) in [4] and 0.0374 in assay [10].

Consider `CC(C)C[C@H]1NC(=O)[C@@]23C(=O)N[C@@H](Cc4ccccc4)C2[C@H](C)[C@@]2(C)O[C@H]2C3/C=C/C/C=C\CNC(=O)[C@H](Cc2ccccc2)NC1=O` (stereo not given in full), for which the z-score is 0.183 in assay [1]; 0.0247 (inactive) in [2]; 0.333 (inactive) in [3]; 0.0117 (inactive) in assay [5]; 1.66 (inactive) in assay [6]; 0.805 (inactive) in assay [7]. The z-score in assay [8] is 0.199 (inactive); in assay [9], 0.628. The composite z-score in assay [4] was -0.259 (inactive); in [10], 0.0842.

As for `O=C1OCCC/C=C\[C@H]2OC34C=CCN(Cc5ccccc5)C(=O)[C@H]3N(CCCCCCO)C(=O)[C@@H]4C12` (stereo not given in full), the z-score in assay [1] was 0.493; in [2], -0.908 (inactive); in [3], -0.549 (inactive); in [5], -0.497 (inactive); in assay [6] it was 0.692 (inactive); in assay [7] it was 1.23 (inactive). For the same compound, the z-score in [8] is 1.58 (inactive); in [9], 0.809. The composite z-score in [4] was -0.0805 (inactive); in [10], -0.15.

Consider `[N-]=[N+]=NCc1ccccc1[C@@H]1OC(c2ccc(OCCCO)cc2)=N[C@]1(CCS(=O)(=O)c1ccccc1)C(=O)NCc1ccccc1`, for which the z-score was 0.239 in assay [1]; 0.743 (inactive) in [2]; -0.304 (inactive) in assay [3]; 0.882 (inactive) in assay [5]; 0.797 (inactive) in assay [6]; 0.198 (inactive) in assay [7]. Moreover, the z-score in [8] was -0.678 (inactive); in assay [9] it was 0.144. The composite z-score in [4] is 0.59 (inactive); in assay [10], 0.194.

For `CN(C)CCCCCCNC(=O)[C@@H]1C[C@@H]2C(=O)N[C@@H](CCCCN)C(=O)N2[C@@H]1c1cccc(OCCO)c1`, the z-score was -0.205 in [1]; -0.707 (inactive) in [2]; 0.364 (inactive) in assay [3]; 1.29 (inactive) in [5]; -2.27 (inactive) in assay [6]; 0.731 (inactive) in [7]. For the same compound, the z-score in assay [8] is -0.199 (inactive); in [9] it was 0.393. Moreover, the composite z-score in [4] was -1.12 (inactive); in assay [10], 3.31.

Consider `COC(=O)C=C(CC(O)c1cccc(Cl)c1)OC` (stereo not given), for which the z-score in [1] was -0.0421; in assay [2] it was -11.9 (active); in [3], 0.427 (inactive); in assay [5] it was -1.07 (inactive); in [6], -1.85 (inactive); in assay [7], -0.246 (inactive). For the same compound, the z-score in assay [8] is 0.861 (inactive); in assay [9], -0.219. Further, the values for the composite z-score in assay [4] and in assay [10] were -1 (inactive) and -0.169, respectively.

As for `O=C(c1ccccc1)N1Cc2ccccc2[C@@H]2OC(c3ccc(OCCCO)cc3)=N[C@]2(Cc2ccccc2)C1=O`, the z-score in assay [1] is -0.448; in assay [2], -0.485 (inactive); in assay [3], -1.79 (inactive); in assay [5], 2.05 (inactive); in [6] it was 0.843 (inactive); in [7], -0.273 (inactive). The z-score is -0.749 (inactive) in [8] and -2.49 in [9]. The composite z-score in assay [4] is 0.369 (inactive); in [10], -0.102.

Turning to `C=CC[C@@]1(C(=O)N(C)C)N=C(c2ccc(OCCCO)cc2)O[C@@H]1c1ccccc1N=[N+]=[N-]`, the z-score in assay [1] is -0.614; in assay [2] it was 0.093 (inactive); in assay [3], -2.82 (inactive); in assay [5] it was 0.314 (inactive); in assay [6] it was 0.274 (inactive); in assay [7] it was -0.112 (inactive). For the same compound, the figures for the z-score in assay [8] and in assay [9] were 0.0912 (inactive) and -1.71, respectively. Besides, the results for the composite z-score in [4] and in assay [10] were -0.007 (inactive) and 0.0794, respectively.

For the compound `C=CC[C@@]1(C(N)=O)N=C(c2ccc(OCCCO)cc2)O[C@@H]1c1ccccc1CN=[N+]=[N-]`, the z-score is 0.165 in [1]; -0.935 (inactive) in [2]; 0.348 (inactive) in assay [3]; 0.426 (inactive) in [5]; -0.742 (inactive) in [6]; 0.793 (inactive) in assay [7]. The z-score in [8] was -0.597 (inactive); in assay [9] it was 0.093. In addition, the composite z-score is -0.0357 (inactive) in [4] and -0.201 in assay [10].

For the compound `C=CCOC(=O)[C@H]1[C@@H]2C(=O)O[C@@H](c3ccccc3)[C@@H](c3ccccc3)N2[C@@H](c2ccc(OCCOC(=O)[C@@H]3C[C@@H]4C(=O)N[C@@H](CCCCN(C)C)C(=O)N4[C@@H]3c3ccc(O)cc3)cc2)[C@]12C(=O)Nc1ccc(I)cc12`, the z-score in assay [1] is -0.513; in assay [2] it was -1.17 (inactive); in [3], -1.06 (inactive); in [5], 1.26 (inactive); in [6], 1.65 (inactive); in assay [7], -0.619 (inactive). Also, the values for the z-score in assay [8] and in assay [9] were 0.767 (inactive) and -1.18, respectively. Moreover, the composite z-score in [4] was -1.71 (inactive); in assay [10], -0.0749.

Regarding `CCCCCCC#C[Si](O[C@H](c1ccccc1)c1cn([C@H](CO)Cc2ccccc2)nn1)(C(C)C)C(C)C`, the z-score in [1] was 1.13; in assay [2], -1.93 (inactive); in assay [3] it was 0.389 (inactive); in [5], 0.395 (inactive); in [6] it was -0.297 (inactive); in [7], 0.953 (inactive). The z-score in assay [8] was 1.57 (inactive); in assay [9], 0.881. Besides, the composite z-score in [4] was -3.69 (inactive); in assay [10], -0.157.
